# The entries come from a sample that favours hits as a whole.
# NTMT1 inh – NTMT1 methyltransferase inhibition | Q9BV86 | NTMT1 MTase-Glo SAH luminescence, purified enzyme | Potency, µM (highest dose often 114 µM), inactives show at the highest dose activity change, negative = inhibition, actives largely listed as inhibitors | hit rate 2.5% among 59,000;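 also: potency is read from the fitted curve at half-maximal effect; plate controls were DMSO vehicle for no effect and no enzyme for full effect; nearly all actives have a fitted effect of over 65% in size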
# GALK inhibitor – GALK (human) enzyme inhibition; recombinant GALK, Kinase-Glo ATP luminescence, 1 h; P51570; 44,000 tested, under 10 active; Potency, µM (series often up to 57.5 µM), without a hit: at the top dose activity, negative = inhibition, hits mostly inhibitors;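 also: plate controls were full GALK reaction for no effect and reaction lacking GALK for full effect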
# Target sequence (P51570 whole entry, looked up): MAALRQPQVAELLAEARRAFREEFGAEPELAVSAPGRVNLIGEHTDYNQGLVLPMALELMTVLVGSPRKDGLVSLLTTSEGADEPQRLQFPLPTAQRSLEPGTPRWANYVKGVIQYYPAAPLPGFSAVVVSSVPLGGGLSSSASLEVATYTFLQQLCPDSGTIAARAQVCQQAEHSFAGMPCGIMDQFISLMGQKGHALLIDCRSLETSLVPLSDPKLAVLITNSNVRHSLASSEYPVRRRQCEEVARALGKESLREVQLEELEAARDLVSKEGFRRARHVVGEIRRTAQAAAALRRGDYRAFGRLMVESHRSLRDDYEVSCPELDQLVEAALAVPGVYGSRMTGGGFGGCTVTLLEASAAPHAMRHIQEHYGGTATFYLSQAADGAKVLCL
#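 Luminescent ATP-depletion readout (Kinase-Glo Plus) after 1 h room-temperature incubation of human GALK (5 nM) with galactose 100 µM and ATP 35 µM, pH 8.0 HEPES/Mg2+ buffer; compounds tested in qHTS format.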
# FH mod – Identification of activators of human fumarate hydratase by quantitative high-throughput screening; Fumarate hydratase, mitochondrial (Homo sapiens), P07954; FH coupled MDH/diaphorase resazurin fluorescence, 15 min; Potency, µM (top dose mostly 79.9 µM), inactives show at the top dose activity change, negative = inhibition, actives largely listed as inhibitors; hit rate 0.22% among 54,000; AID 1347055, 2019; also: potency is read from the fitted curve at half-maximal effect; % is scaled to controls: 0 for no effect and ±100 for the full control effect; the screen sought activators but most active calls are inhibition curves; nearly all actives have a fitted effect of over 45% in size
# B2AR arrestin ag – ADRB2 beta-arrestin recruitment. Potency, µM (doses to about 46.1 µM), actives largely listed as activators. P07550. 44,000 tested, under 10 active. HTLA Tango cells, beta-arrestin recruitment, luciferase luminescence, 18 h;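 also: potency is read from the fitted curve at half-maximal effect; 0% = DMSO and full agonism = EC100 isoproterenol or metaproterenol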
#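 First, Tango cells carrying beta2-AR and beta-arrestin fusions received compound up to 46 microM. After 18 hr at 37 degrees C, luciferase substrate was added for 15 minutes, then luminescence gave %Activity for curve fitting.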
# TSG101-PTAP inh – inhibitors of HIV-1 PTAP binding to human TSG101, validation; Fluorescence polarization, FITC-PTAP peptide/Tsg101, 20 min; Potency, µM (series often up to 115 µM), usual class: inhibitors; 44,000 tested, under 10 active; Q99816; also: potency is read from the fitted curve at half-maximal effect; 0% is about no effect
# Target sequence (Q99816 whole entry, looked up): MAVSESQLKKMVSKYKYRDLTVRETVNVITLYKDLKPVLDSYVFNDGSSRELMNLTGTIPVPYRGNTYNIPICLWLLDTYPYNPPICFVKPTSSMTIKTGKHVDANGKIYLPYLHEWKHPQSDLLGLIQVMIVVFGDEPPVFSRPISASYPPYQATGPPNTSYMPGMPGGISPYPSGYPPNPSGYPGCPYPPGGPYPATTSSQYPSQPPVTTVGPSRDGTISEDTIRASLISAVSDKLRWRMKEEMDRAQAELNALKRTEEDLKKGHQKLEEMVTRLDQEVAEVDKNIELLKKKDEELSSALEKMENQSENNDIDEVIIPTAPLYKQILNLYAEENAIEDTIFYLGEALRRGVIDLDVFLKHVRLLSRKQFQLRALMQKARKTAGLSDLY
#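 The Tsg101 binding domain, at 10 uM final, is mixed with compound and a FITC peptide bearing the PTAP motif (50 nM final). After 20 min at r.t., polarization is measured; actives defined by CRC class, efficacy cut-off 60% inhibition.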
# An asterisk follows results filed as active; i = inactive; ? = inconclusive; nt = no result given; ! = not confirmed by another sample; [ ] = another dose, or the depositor's remark. Calls follow the shape of the dose curve; as a rule, active = well fitted curve in the direction sought with a large enough effect; inconclusive = small, poorly fitted or top-dose-only effect, or another doubt; inactive = no such curve, though single readings can be large; an effect the other way counts as inactive or inconclusive.
SMILES,NTMT1 inh,GALK inhibitor,FH mod,B2AR arrestin ag,TSG101-PTAP inh
CCOc1ccc(C(=O)Nc2c(C(=O)c3ccccc3)oc3ccccc23)cc1,4.6%,3.4%,11.5%,i,i
CC(C)Oc1ccc(-c2cnc3c(-c4ccnc5ccccc45)cnn3c2)cc1,4.8%[57.5 µM],nt,0.0%,nt,nt
CCOC(=O)c1c(C)[nH]c(C)c1S(=O)(=O)N1CCC(C(=O)Nc2cc(C)ccn2)CC1,-5.5%,0.4%,?,i,i
COc1cc2ncnc(Nc3ccc(O)cc3)c2cc1OC,-11.1%[57.5 µM],nt,1.7%,nt,nt
Cc1ccc2cc3cc(C(=O)N4CCN(c5cccc(C(F)(F)F)c5)CC4)sc3nc2c1,13.0%,1.8%,4.8%,i,i
Cc1ccc(Nc2cc(N[C@@H]3CCCC[C@@H]3N)nnc2C(N)=O)nc1C,-17.4%,nt,nt,nt,nt
c1nc2nc(Nc3ccc(N4CCOCC4)cc3)nc(NC3CCCCC3)c2[nH]1,39.8µM*!,nt,-20.8%,nt,nt
NC(N)=NN=C(/C=C/c1ccc([N+](=O)[O-])o1)/C=C/c1ccc([N+](=O)[O-])o1,39.8µM*,nt,-4.0%[53.3 µM],nt,nt
CN(C)CCCNc1cc(N2CCN(C3CCCCC3)CC2)c2noc3c2c1C(=O)c1ccccc1-3,11.2µM*,3.0%,-10.2%,i,i
O=C(CSc1nc(-c2ccc(F)cc2)nc2c1Cc1ccccc1O2)Nc1cccc(C(=O)O)c1,6.31µM*,0.6%,-17.0%,i,i
CCC(C=C[C@@H]1OC(=O)C=C[C@H]1C)=C[C@H](C)CC=CC(C)=C[C@@H](C)C(=O)[C@@H](C)[C@H](O)[C@@H](C)CC(C)=CC(=O)O,1.01µM*,nt,-12.2%[2.79 µM],nt,nt
Cc1cc(N(C)S(=O)(=O)c2ccc(NC(=O)Cc3ccc(Cl)c(Cl)c3)cc2)no1,-0.2%[57.5 µM],nt,nt,nt,nt
COCCCNC(=O)c1cnn(-c2ccccc2Cl)c1C1CCN(C(=O)OC(C)(C)C)CC1,89.1µM*,2.8%,-9.5%,i,i
CCOc1ccccc1NC(=O)Cn1ccn(Cc2ccc(C)cc2)c(=O)c1=O,89.1µM*,-0.1%,-5.1%,i,i
COC(=O)N[C@@H](C)CNc1nccc(-c2cn(C(C)C)nc2-c2cc(Cl)cc(NS(C)(=O)=O)c2F)n1,9.1%,nt,-4.1%,nt,nt
CC[C@H]1CN(c2nc(N)c(C(N)=O)nc2Cl)CCN1C1CCN(Cc2ccc(Cl)cc2)CC1,-4.7%[57.5 µM],nt,-0.4%,nt,nt
Oc1ccc(-c2nc3ccccn3c2Nc2ccc3c(c2)OCCO3)cc1,?,0.6%,?,i,i
CC[C@@H]1C(=O)N(C)c2cnc(Nc3ccc(C(=O)NC4CCC(N5CCN(CC6CC6)CC5)CC4)cc3OC)nc2N1C(C)C (stereo not given in full),25.1µM*!,nt,2.9%,nt,nt
COc1ccc(-c2nc3c(c(SCC(=O)Nc4cccc(O)c4)n2)Cc2c(CO)cnc(C)c2O3)cc1,44.7µM*,-1.2%,?,i,i
O=C(O)c1ccc(O)c2ncc(N3CCCC3)cc12,1.5%,nt,nt,nt,nt
Oc1ccc2ccccc2c1SSc1c(O)ccc2ccccc12,8.91µM*!,nt,35.5µM*!,nt,nt
COc1cc(NC(C)CCCN)c2ncccc2c1 (stereo not given),39.8µM*,nt,?,nt,nt
CC(C)n1c(/C=C/[C@H](O)C[C@H](O)CC(=O)O)c(-c2ccc(F)cc2)c2ccccc21,-3.2%,nt,nt,nt,nt
c1cc(-c2cnn3cc(-c4ccc(OCCN5CCCCC5)cc4)cnc23)ccn1,34.1µM*!,nt,-5.3%,nt,nt
Clc1cccc(-c2nc3ccccn3c2Nc2ccc3c(c2)OCCO3)c1,3.98µM*,0.3%,-20.5%,i,i
SMILES,NTMT1 inh,GALK inhibitor,FH mod,B2AR arrestin ag,TSG101-PTAP inh
CC(=O)Oc1ccc2c(c1)CC[C@@H]1[C@@H]2CC[C@]2(C)[C@@H](O)CC[C@@H]12,25.1µM*,nt,-14.3%[53.3 µM],nt,nt
Cc1ccsc1C1N=C(Nc2nc3ccccc3o2)NC2=C1C(=O)CCC2 (stereo not given),5.5%,nt,nt,nt,nt
COc1cc(C(=O)NC2CCN(C)CC2)ccc1Nc1ncc2c(n1)N(C1CCCC1)CCC(=O)N2C(C)C,22.4µM*,nt,23.1%[53.3 µM],nt,nt
CC(C)n1nc(Cc2cccc3ccccc23)c2c(N)ncnc21,?,nt,-8.8%,nt,nt
CC1(C)CC(C(=O)Nc2ccc([S+](=O)([O-])Nc3nccs3)cc2)C1,4.2%[57.5 µM],nt,nt,nt,nt
CSc1ncc(C(=O)N2CCN(c3ccc(Cl)cc3)CC2)c(C)n1,-12.4%,-1.7%,-15.7%,i,i
COc1ccc(CCN2CCC(CNC(=O)c3cnn(-c4cccc(Cl)c4)c3C3CCN(C(=O)OC(C)(C)C)CC3)CC2)cc1,79.4µM*,-0.1%,-10.7%,i,i
Cc1ccc(S(=O)(=O)c2nnn3c2nc(NCc2ccccc2)c2sccc23)cc1,-7.2%,0.0%,7.8%,i,i
COC(=O)C1=C(C)NC(C)=C(C(=O)OC)C1c1ccccc1[N+](=O)[O-],9.7%[57.5 µM],nt,15.8µM*!,nt,nt
O=C(/C=C/c1cn(CC(O)CN2CCCCCC2)c2ccccc12)c1ccccc1 (stereo not given),?,0.9%,-23.1%,i,i
O=C(c1ccc(Cl)cc1)N1CCN(c2ccnc3cc(Cl)ccc23)CC1,8.1%[57.5 µM],nt,-10.4%,nt,nt
O=C(Nc1ccc(N2CCC(N3CCCCC3)CC2)c(C(=O)O)c1)c1ccccc1,50.1µM*,2.5%,-4.1%,i,i
O=C1c2ccccc2-c2onc3c(N4CCN(C5CCCCC5)CC4)cc(NCCO)c1c23,?,-0.3%,-1.7%,i,i
CS(=O)(=O)c1ccc(-c2cn3ccccc3n2)cc1,7.08µM*,nt,-0.9%[53.3 µM],nt,nt
COc1ccc(C(=O)CSc2nc(C)cc(C)c2C(=O)Nc2ccccc2C)cc1,2.82µM*,2.0%,-28.3%,i,i
Nc1ncnc2c1ncn2[C@@H]1O[C@H](CN[S+](=O)([O-])NC(=O)c2cccc(-c3noc(-c4ccccc4F)n3)c2)[C@@H](O)[C@H]1O,0.891µM*,nt,nt,nt,nt
Cc1noc2ncnc(N3CCN(c4cccc(C(F)(F)F)c4)CC3)c12,7.5%,1.9%,-0.4%,?,i
CCOc1cc2c(c(F)c1OCC)C(=N)N(CC(=O)c1cc(N3CCOCC3)c(OC)c(C(C)(C)C)c1)C2,31.6µM*!,nt,0.8%,nt,nt
Cc1cccc(C(=O)Nc2ccc(N3CC=C(c4ccccc4C)CC3)c(C(=O)O)c2)c1,39.8µM*,0.1%,-4.5%,i,i
COCCn1c2c([n+](Cc3cnccn3)c1C)C(=O)c1ccccc1C2=O,?,nt,21.7µM*,nt,nt
CCOc1ccc2ncc3c(-c4cccc(OC)c4)nn(-c4ccccc4)c3c2c1,89.1µM*,0.3%,0.9%,i,i
Cc1cccc(NC(=O)c2sc3nc(-c4cc5ccc(O)cc5oc4=O)[nH]c(=O)c3c2C)c1,7.08µM*,2.5%,?,i,i
N#Cc1cnc(NS(=O)(=O)c2ccc(NC(=O)Cc3ccc(Cl)c(Cl)c3)cc2)s1,79.4µM*,nt,nt,nt,nt
Cc1cc(OCCCSc2nc(-c3ccc(C(C)(C)C)cc3)nc3cc(=O)[nH]n23)ccc1Cl,50.1µM*!,-0.6%,?,i,i
CCc1ccccc1NS(=O)(=O)c1ccc(OC)c2ncccc12,89.1µM*,1.4%,-20.5%,i,i

# Screening results as filed in PubChem.
